Results taken from PubChem BioAssay (NCATS).
Several values for one entry are separate records, joined by “and”; a condition that tells them apart may be missing. Identical values can stand only once. Values without a mark were called inactive. Results filed as inconclusive are left out. Activity calls are given as the source filed them. Unless noted, calls follow the shape of the dose curve; as a rule, active = well fitted curve in the direction sought with a large enough effect; inconclusive = small, poorly fitted or top-dose-only effect, or another doubt; inactive = no such curve, though single readings can be large; an effect the other way counts as inactive or inconclusive.

What was measured:
[1] = Cell Viability - SH-SY5Y (AID 544); details: SH-SY5Y neuroblastoma cell viability; viability change, negative = cytotoxic: at 92.2 µM (top of the series);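 also: cells exposed to compound for 40 hours; nearly all actives have a fitted effect of over 55% in size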; also: potency is read from the fitted curve at half-maximal effect;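 as to viability change, negative = cytotoxic: 0% = DMSO alone and -100% = 100 µM tamoxifen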
Summary of the method: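 Cells were plated at 1500 per well and allowed 5 hr at 37 °C. Compounds were added across a concentration range and incubated 40 hr at 37 °C. CellTiter-Glo was added for 20 min at room temperature before luminescence reading.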

[2] = Cell Viability - LYMP1-003 - Assay at 40 hr (AID 964); also: nearly all actives have a fitted effect of over 60% in size; also: potency is read from the fitted curve at half-maximal effect
Summary of the method: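 Luminescent ATP signal (CellTiter-Glo) served as the viability read-out after 40 hr compound treatment of human lymphoblastoid LYMP1-003 cells at 37 C. Decreases in ATP were fitted with the Hill equation to give AC50.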

[3] = Cell Viability - LYMP2-004 (AID 966); also: nearly all actives have a fitted effect of over 65% in size; also: potency is read from the fitted curve at half-maximal effect
Summary of the method: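 qHTS cytotoxicity: human lymphoblastoid line, 24 hr compound treatment, 37 C, complete medium. Viability read as cellular ATP via luciferase luminescence; tetraoctylammonium bromide served as positive control.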

[4] = Cell Viability - LYMP2-015 (AID 971); also: nearly all actives have a fitted effect of over 55% in size; also: potency is read from the fitted curve at half-maximal effect
Summary of the method: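 Cells are seeded at 2500 per well and incubated 5 hr at 37 C. Compounds are added across a concentration series for 24 hr at 37 C. CellTiter-Glo is added, and luminescence is read after 30 min at room temperature.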

[5] = Cell Viability - LYMP2-021 (AID 974);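 also: compound exposure lasts 24 hours at 37 °C; nearly all actives have a fitted effect of over 55% in size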; also: potency is read from the fitted curve at half-maximal effect
Summary of the method: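 Loss of cellular ATP, measured with a luciferase-based CellTiter-Glo readout, serves as the toxicity signal in human lymphoblastoid cells treated for 24 hours at 37 C. Potency is reported as AC50 from a standard Hill model.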

[6] = Cell Viability - LYMP2-006 (AID 978); also: nearly all actives have a fitted effect of over 60% in size; also: potency is read from the fitted curve at half-maximal effect
Summary of the method: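 Potency values are Hill-fit AC50s for decreases in intracellular ATP (CellTiter-Glo luminescence). LYMP2-006 lymphoblastoid cells, 2500 per well, were exposed to compound in complete culture medium for 24 hr at 37 C.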

[7] = Cell Viability - LYMP2-010 (AID 981); also: nearly all actives have a fitted effect of over 55% in size; also: potency is read from the fitted curve at half-maximal effect
Summary of the method: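 Steps: seed 2500 LYMP2-010 cells per well; incubate 5 hr at 37 C; add compound; incubate 24 hr at 37 C; add CellTiter-Glo, wait 30 min at room temperature; read luminescence. Concentration-response fitted to Hill equation for AC50.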

[8] = Cell Viability - LYMP2-012 (AID 982); also: potency is read from the fitted curve at half-maximal effect
[9] = Cell Viability - LYMP2-022 (AID 987); also: nearly all actives have a fitted effect of over 55% in size; also: potency is read from the fitted curve at half-maximal effect;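 as to viability change, negative = cytotoxic: 0% = DMSO alone and full effect = tetraoctylammonium bromide at 92 µM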
Summary of the method: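 Cells were seeded at 2500 per well, rested 5 hr at 37 C, and treated with titrated compounds for 24 hr at 37 C. Cellular ATP was then quantified by luciferase luminescence, and AC50 values were derived from Hill-modelled concentration-response curves.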

[10] = Cell Viability - LYMP2-024 (AID 988); also: nearly all actives have a fitted effect of over 60% in size; also: potency is read from the fitted curve at half-maximal effect
Summary of the method: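 qHTS cytotoxicity, human lymphoblastoid line, complete medium; 24 h cpd treatment, 37 C; CellTiter-Glo ATP luminescence readout; tetraoctylammonium bromide positive control; AC50 via Hill fit.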

[11] = target: Thyroid hormone receptor beta (Homo sapiens) (UniProt P10828); test: qHTS assay for small molecule antagonists of thyroid hormone receptor beta signaling (AID 588547; active = well fitted inhibition curve with a large enough effect in the signal ratio, with a control signal flat, not every such curve was filed as active; the % refers to the signal ratio;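 also: cells stimulated with 0.4 nM T3 agonist during compound exposure; % is scaled to controls: 0 for no effect and ±100 for the full control effect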); details: TR-UAS-bla HEK293, beta-lactamase ratio, antagonist mode, 18 h
Thyroid hormone receptor beta (Homo sapiens), sequence (P10828 whole entry, looked up): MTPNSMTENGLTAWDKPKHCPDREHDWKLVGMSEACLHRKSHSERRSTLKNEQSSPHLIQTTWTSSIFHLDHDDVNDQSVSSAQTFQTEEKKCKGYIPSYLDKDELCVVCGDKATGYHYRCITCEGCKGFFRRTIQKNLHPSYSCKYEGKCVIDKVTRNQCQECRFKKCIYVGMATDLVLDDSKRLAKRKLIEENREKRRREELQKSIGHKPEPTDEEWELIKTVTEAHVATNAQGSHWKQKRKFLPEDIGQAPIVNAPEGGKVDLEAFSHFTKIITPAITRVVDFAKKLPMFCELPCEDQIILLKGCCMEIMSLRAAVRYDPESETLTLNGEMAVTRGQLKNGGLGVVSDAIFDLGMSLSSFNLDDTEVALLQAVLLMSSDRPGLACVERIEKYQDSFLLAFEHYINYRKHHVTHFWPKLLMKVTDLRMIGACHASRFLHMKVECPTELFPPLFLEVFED
Summary of the method: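 TR-UAS-bla GripTite HEK293 cells in 2% charcoal/dextran FBS medium; compounds 0.59 nM to 92 uM with T3 at 0.4nM final, 18 h at 37 C. Beta-lactamase read by CCF4 fluorescence (460/530 nm); Hill fits gave IC50 and efficacy.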

[12] = qHTS assay for small molecule disruptors of the mitochondrial membrane potential - 1 hr assay (AID 651754; calls by dose curve; also: nearly all actives have a fitted effect of over 35% in size; also: potency is read from the fitted curve at half-maximal effect)
Summary of the method: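 Loss of mitochondrial potential shifts the cationic dye from red mitochondrial aggregates to green cytoplasmic monomers. Cells (HepG2) are treated with compound for 1 hr before a 30 min dye incubation at 37C.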

[13] = qHTS assay for small molecule disruptors of the mitochondrial membrane potential - 5 hr assay (AID 651755; calls by dose curve; also: nearly all actives have a fitted effect of over 40% in size; also: potency is read from the fitted curve at half-maximal effect)
Summary of the method: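 Read-out: ratiometric Mito-MPS fluorescence, green monomer (ex 490/em 535) vs red mitochondrial aggregate (ex 540/em 590). HepG2 cells treated 5 hr at 37C before 30 min dye loading.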

[14] = qHTS assay for small molecule antagonists of the retinoid-related orphan receptor gamma (ROR-gamma) signaling pathway - cell viability counter screen (AID 720652; active = well fitted curve in the direction sought with a large enough effect in the repeat runs; an effect the other way counts as inactive or inconclusive;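 also: compound exposure lasted 16 hr before ATP read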; also: potency is read from the fitted curve at half-maximal effect)
Summary of the method: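 Steps: seed CHO cells bearing TET-inducible ROR and ROR response element-luciferase; rest 5 hr at 37 C; add compound, then doxycycline; incubate 16 hr; add CellTiter-Glo and read luminescence as ATP-based viability.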

[15] = target: Nuclear receptor subfamily 1 group I member 2 (Rattus norvegicus) (UniProt Q9R1A7); test: qHTS assay for small molecule activators of the rat pregnane X receptor (rPXR) signaling pathway (AID 651751; call rule not given here; also: 0% is about no effect); details: rPXR reporter cells, luciferase (One-Glo), 24 h
Nuclear receptor subfamily 1 group I member 2 (Rattus norvegicus), sequence (Q9R1A7 whole entry, looked up): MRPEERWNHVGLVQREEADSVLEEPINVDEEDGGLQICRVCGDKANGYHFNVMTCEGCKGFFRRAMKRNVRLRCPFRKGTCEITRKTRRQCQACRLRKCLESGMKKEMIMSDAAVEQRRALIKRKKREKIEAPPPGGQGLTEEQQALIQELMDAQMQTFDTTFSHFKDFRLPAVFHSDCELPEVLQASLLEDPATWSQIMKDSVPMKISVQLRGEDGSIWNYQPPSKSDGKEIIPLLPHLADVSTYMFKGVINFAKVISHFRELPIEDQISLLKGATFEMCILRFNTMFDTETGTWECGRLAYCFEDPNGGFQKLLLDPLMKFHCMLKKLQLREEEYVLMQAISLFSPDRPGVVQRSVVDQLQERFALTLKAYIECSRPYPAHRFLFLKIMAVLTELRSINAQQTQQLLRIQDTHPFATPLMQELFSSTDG

[16] = Cell Viability - SK-N-SH (AID 435; calls by dose curve; also: potency is read from the fitted curve at half-maximal effect); details: SK-N-SH neuroblastoma cell viability qHTS
Summary of the method: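 qHTS cytotoxicity: CellTiter-Glo ATP luminescence after 40 h compound exposure of human neuroblastoma SK-N-SH cells at 37 °C. AC50 derived by Hill-equation fitting, with DMSO as basal and 100 uM tamoxifen as full inhibition.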

[17] = qHTS assay for small molecule activators of the p53 signaling pathway (AID 651743; active = well fitted activation curve with a large enough effect in the signal ratio, not every such curve was filed as active; the % refers to the signal ratio; also: potency is read from the fitted curve at half-maximal effect; as to activation: % of control where 0% means no effect); details: HCT-116 p53RE-bla, beta-lactamase FRET ratio, 16 h; activation: hits give high values
Summary of the method: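 Following 16 hours of compound exposure at 37 C, HCT-116 cells bearing the p53RE-bla reporter were loaded with LiveBLAzer B/G FRET substrate for 2 hours at room temperature and fluorescence intensity was recorded.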

[18] = Cell Viability - LYMP2-005 (AID 967); also: potency is read from the fitted curve at half-maximal effect
Summary of the method: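 LYMP2-005 human lymphoblastoid cells (2500/well) were treated with compounds for 24 h at 37 C. Intracellular ATP was then measured by CellTiter-Glo luminescence after 30 min at room temperature. AC50 values came from Hill-equation fits of qHTS concentration-response data.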

[19] = Cell Viability - LYMP2-001 (AID 921); also: nearly all actives have a fitted effect of over 70% in size; also: potency is read from the fitted curve at half-maximal effect
Summary of the method: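 Cellular ATP loss read by luciferase luminescence after 24 h compound exposure at 37 C in complete medium. LYMP2-001 lymphoblastoid cells, 2500/well; qHTS concentration-response data fitted with Hill equation for AC50.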

[20] = Cell Viability - Hek293 (AID 427;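 active = compounds whose dose-response curve shows a full or clear partial loss of cell viability, called from curve shape rather than a numeric limit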;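 also: potency is read from the fitted curve at half-maximal effect; cells exposed to compound for 40 hours at 37 °C before reading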); details: qHTS
Summary of the method: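 Luminescent ATP content (CellTiter-Glo, 20 min at room temperature) was measured after a 40 hr, 37 °C compound exposure of HEK293 cells. AC50 values came from Hill-equation fits of qHTS concentration-response data normalized to DMSO and 100 uM tamoxifen.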

Oc1cc2c(cc1O)[C@H]1c3ccc(O)c(O)c3OC[C@@]1(O)C2
viability change, negative = cytotoxic [1]: -82.8% (active)
Potency [2]: 39.8 µM (active)
Potency [3]: 31.6 µM (active)
Potency [4]: 25.1 µM (active)
Potency [5]: 31.6 µM (active)
Potency [6]: 39.8 µM (active)
Potency [7]: 39.8 µM (active)
Potency [8]: 25.1 µM (active)
Potency [9]: 31.6 µM (active)
Potency [10]: 25.1 µM (active)
activity change % (negative = inhibition) [11]: -14.1%
Potency [12]: inactive
Potency [13]: inactive
Potency [14]: inactive
max response [15]: -8.86%

Cc1c(C(=O)O)c(O)cc2c1C(=O)c1c(O)c([C@H]3O[C@H](CO)[C@@H](O)[C@H](O)[C@H]3O)c(O)c(O)c1C2=O
Potency [16]: 38.2 µM (active)
activation [17]: 0.0222%
Potency [12]: inactive
Potency [13]: inactive
max response [15]: -9.27%

Nc1ccc(N)c(Cl)c1
viability change, negative = cytotoxic [1]: -99% (active)
Potency [2]: 39.8 µM (active)
Potency [3]: inactive
Potency [18]: inactive
Potency [5]: inactive
Potency [6]: inactive
Potency [8]: inactive
Potency [9]: 39.8 µM (active)
activity change % (negative = inhibition) [11]: -7.72%
activation [17]: 1.03%
Potency [12]: 7.5 µM (active)
Potency [13]: 10.6 µM (active)
Potency [14]: inactive
max response [15]: -1.32%

CN(C)c1ccc(C(=N)c2ccc(N(C)C)cc2)cc1
Potency [1]: 10 µM (active)
Potency [19]: 31.6 µM (active)
Potency [18]: inactive
Potency [8]: 39.8 µM (active)
Potency [9]: 25.1 µM (active)
Potency [10]: 39.8 µM (active)
activity change % (negative = inhibition) [11]: -25.2%
activation [17]: 11.1%

C/C=C/C=C/C=O
Potency [1]: 31.6 µM (active)
Potency [19]: 39.8 µM (active)
Potency [3]: 31.6 µM (active)
Potency [18]: 39.8 µM (active)
Potency [4]: 39.8 µM (active)
Potency [5]: 39.8 µM (active)
Potency [6]: 39.8 µM (active)
Potency [7]: 31.6 µM (active)
Potency [8]: 31.6 µM (active)
Potency [9]: 25.1 µM (active)
Potency [10]: 25.1 µM (active)
Potency [12]: inactive
Potency [13]: inactive
Potency [14]: 29.8 µM (active)
max response [15]: -0.0021%

Cc1ccc(S(N)(=O)=O)cc1
Potency [20]: > 92 µM
Potency [16]: > 92 µM
Potency [1]: inactive
Potency [19]: inactive
Potency [2]: inactive
Potency [3]: inactive
Potency [18]: inactive
Potency [4]: inactive
Potency [5]: inactive
Potency [6]: inactive
Potency [7]: inactive
Potency [8]: inactive
Potency [9]: inactive
Potency [10]: inactive
activity change % (negative = inhibition) [11]: 17.3% and -1.91%
activation [17]: -4.8% and 0.0231%
Potency [12]: inactive
Potency [13]: inactive
Potency [14]: inactive
max response [15]: -1.87% and 3.62%

Cc1ccc(O)c(N)c1
Potency [20]: > 92 µM
Potency [1]: 20 µM (active)
Potency [19]: 50.1 µM (active)
Potency [18]: 50.1 µM (active)
Potency [7]: 39.8 µM (active)
Potency [9]: 39.8 µM (active)
Potency [10]: 39.8 µM (active)
activity change % (negative = inhibition) [11]: -10.8%
activation [17]: 2.36%
Potency [12]: 29.8 µM (active)
Potency [13]: 33.5 µM (active)
Potency [14]: inactive
max response [15]: 12.1%

Cc1c2ccccc2c(C)c2c1ccc1ccccc12
Potency [1]: 7.94 µM (active)
Potency [3]: inactive
Potency [18]: inactive
Potency [5]: inactive
Potency [6]: inactive
Potency [8]: inactive
Potency [9]: inactive
Potency [10]: inactive
Potency [17]: 44.7 µM (active)
Potency [12]: 37.6 µM (active)
Potency [13]: 33.5 µM (active)

Oc1ccc(O)c2c(O)cccc12
Potency [19]: 50.1 µM (active)
Potency [2]: inactive
Potency [3]: 50.1 µM (active)
Potency [5]: 50.1 µM (active)
Potency [9]: 50.1 µM (active)
Potency [10]: 50.1 µM (active)
activity change % (negative = inhibition) [11]: -24.9%
activation [17]: -2.36%
Potency [12]: 23.7 µM (active)
max response [15]: 1.1%

CCOc1ccc2nc(N)sc2c1
Potency [20]: > 92 µM
Potency [16]: > 92 µM
Potency [1]: inactive
Potency [19]: inactive
Potency [2]: inactive
Potency [3]: inactive
Potency [18]: inactive
Potency [4]: inactive
Potency [5]: inactive
Potency [6]: inactive
Potency [7]: inactive
Potency [8]: inactive
Potency [9]: inactive
Potency [10]: inactive
activity change % (negative = inhibition) [11]: -4.05%
activation [17]: -1.71%
Potency [14]: inactive

O=C(OCC1CO1)C1CCCCC1C(=O)OCC1CO1 (configuration not stated)
Potency [1]: 25.1 µM (active)
Potency [5]: 50.1 µM (active)
Potency [7]: 50.1 µM (active)
Potency [9]: 39.8 µM (active)
activity change % (negative = inhibition) [11]: -2.36%
Potency [12]: inactive
Potency [13]: inactive
Potency [14]: inactive
max response [15]: 1.33%
